This excerpt belongs to a sample that is enriched for hits.
TTR transcr act – activators of transthyretin transcription; SH-SY5Y TTR promoter Gaussia luciferase, luminescence; 100% = recombinant luciferase protein wells; activation, % at 16.7 µM; actives 1.3% (n = 92,000); AID 1117267;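 active means activation above the mean of all tested compounds plus 3 SD, cut at about 9.5% in these data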;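 further: cells exposed to compounds for one day before reading; 0% = median of all test compound wells on the plate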
TTR inh HuH7 – decreases TTR transcription in HuH7 cells in activator counter-screen; shares compounds with TTR transcr act; HuH7 TTR promoter-Gaussia luciferase reporter, luminescence; inhibition, % at 16.7 µM; actives 4% (n = 1,100);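 active means average inhibition above the solvent-only control wells' mean plus 3 SD, cut at about 15% in these data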;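 further: 0% = cells with DMSO only and 100% = cells with inhibitor control FD; inhibitors lower well luminescence so higher value means more inhibition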
TTR up confirm – human TTR transcription activation, confirmation. shares compounds with TTR transcr act. SHSY5Y TTR promoter Gaussia luciferase, luminescence; 100% = purified Lucia enzyme wells, no cells. AID 1117280. activation, % at 16.7 µM. 1,100 tested, under 10 active;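 active means mean activation above a set limit taken from the earlier primary screen, cut at about 11% in these data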;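 further: 0% = DMSO-treated cells and 100% = recombinant Lucia luciferase without cells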
Active calls of the source: *.

SMILES	TTR transcr act	others
CCOC(=O)CCCNC(=O)OC1CC2CC1[C@H]1CCCCN1[C@H]2C (some centres not stated)	0
CCCc1ccc(C(=O)CCC(=O)O)cc1	-3
C[C@H](CO)N1C[C@H](C)[C@H](CN(C)C(=O)NC2CCCCC2)Oc2ncc(Br)cc2C1=O	0
COc1ccc(-n2nc(C(=O)NCC(=O)NCCCN3CCN(C)CC3)c3ccccc3c2=O)cc1	-1
CN1C2=NC(c3ccc4ccccc4c3)CC(=O)N2/C(=C\c2ccccc2)C1c1ccccc1C(F)(F)F (configuration not stated)	1
NC(=O)C1CCCN(C(=O)CCC(=O)c2cccs2)C1 (configuration not stated)	0
COC(=O)[C@]12C[C@H](CC(=O)NCC3CCCCC3)C(=O)N(Cc3ccc(Cl)cc3Cl)C1=C[C@H](C(C)(C)C)O[C@@H]2C	0
CCc1cc2c(SCC(=O)C(C#N)=C3N(C)c4ccccc4N3C)ncnc2s1	9.9*	TTR inh HuH7=-29;TTR up confirm=0
CCC[C@H]1[C@@H](OC(=O)NCc2ccc(C)cc2)CC[C@@]23CCCN2C(=O)CCC[C@@H]13	1
Cc1nnc(SCC(=O)c2c[nH]c3ccccc23)n1C1CC1	-1
C/C(=N\NC(=O)c1ccc(N(C)C)cc1)c1cccnc1	0
N#C/C(=C\c1coc2ccc(O)cc2c1=O)C(=O)Nc1nc2ccccc2s1	-1
Cn1cnnc1SCC(=O)Nc1ccccc1	0
COc1cccc(OCc2cc(C(=O)N3CCN(C4CCCC4)CC3)no2)c1	1
Cc1noc(C)c1S(=O)(=O)Nc1ccc(C(C)C)cc1	-2
N#Cc1c(N2CCCC2)ccc(Br)c1Cl	2
CCOC(=O)C(NC(C)=O)C(=O)Nc1ccc(C)cc1C (configuration not stated)	2
COc1ccc2[nH]c(C(=O)N(Cc3ccccn3)Cc3ccccn3)cc2c1	1
CC1CCc2sc3nc(NCc4ccco4)n4ncnc4c3c2C1 (configuration not stated)	2
CC[n+]1c(C)sc2c(C)cc(C)cc21	26*	TTR inh HuH7=-3;TTR up confirm=0
CC(C)(C)N1NC2(CCCCC2)NC1=S	12*	TTR inh HuH7=-16;TTR up confirm=1
O=C(NC1CCCCC1)C(c1ccco1)N(Cc1cccs1)C(=O)Cn1nnc2ccccc21 (configuration not stated)	-3
O=S1c2ccccc2Sc2ccccc21	2
CC(Sc1nnc(-c2cccnc2)o1)C(=O)NC1CCCCC1 (configuration not stated)	0
COCC(=O)Nc1cc(=O)n(C)c(=O)n1C	11*	TTR inh HuH7=-1;TTR up confirm=-1
SMILES	TTR transcr act	others
COc1cc(CCN(C(=O)c2cc3ccccc3[nH]2)C(C)c2nc3ccccc3[nH]2)cc(OC)c1 (configuration not stated)	13*	TTR inh HuH7=-22;TTR up confirm=0
CCNc1nc2cccnc2s1	-1
C#CCNC(=O)C[C@@H]1C[C@@]2(C(=O)OC)CC(C)(C)CC=C2N(Cc2ccccc2)C1=O	0
COc1ccc(SCCc2nnc(-c3ccccc3)o2)cc1	-1
CCN(Cc1cccs1)c1ncnc2ccc(-c3ccc4c(c3)OCO4)cc12	-1
CCCCn1c(SCc2c(C)noc2C)nc2cc(S(N)(=O)=O)ccc21	16*	TTR inh HuH7=-24;TTR up confirm=0
O=C(CCN1CCOCC1)NCc1ccccc1	1
CCN(CC(=O)NCc1ccc(Cl)cc1)C(=O)c1cccc(S(=O)(=O)Nc2ccc(OC)cc2)c1	0
CCOC(=O)C1CCN(C(=O)Cn2nc(C)n3nc(-c4ccc(OC)cc4)cc3c2=O)CC1	11*	TTR inh HuH7=-6;TTR up confirm=-1
Cc1cccc(N2CCN(C(=S)NC3CCCCC3)CC2)c1C	12*	TTR inh HuH7=12;TTR up confirm=1
CCOC(=O)[C@@H]1[C@H]2COc3ccc(Br)cc3[C@H]2N2C(=O)N(c3ccc(Cl)cc3)C(=O)[C@]12C	1
Cc1cc(C)n(CC(=O)c2ccccc2)c(=O)c1C#N	16*	TTR inh HuH7=-7;TTR up confirm=0
Cc1cc(/C=N/N2CCN(C)CC2)c(C)n1-c1ccccc1F	9.7*	TTR inh HuH7=-12;TTR up confirm=1
COc1ccc(NC(=O)c2cc(C)on2)cc1	13*	TTR inh HuH7=7;TTR up confirm=-1
COc1cc(/C=N/NC(=O)c2cc(C)oc2C)ccc1OCc1ccccc1	-2
CCN(CC)CCOCCOc1ccccc1F	-1
N#CC1=C(N)NC(=S)C(C(N)=O)C1c1ccccc1F (configuration not stated)	12*	TTR inh HuH7=-25;TTR up confirm=0
COc1ccccc1NC(=O)CN(C)S(=O)(=O)c1cc(C)ccc1OC	-2
O=C(C1CCN(c2nnnn2-c2ccccc2)CC1)N1CCN(c2ccccc2)CC1	-1
COc1ccc(CCNS(=O)(=O)c2ccc(-c3ccc(=O)[nH]n3)o2)cc1OC	3
CCN(CC)C(=O)c1[nH]cnc1C(=O)N[C@@H](Cc1ccccc1)C(=O)OC(C)(C)C	-2
Cc1ccccc1-c1nc(-c2cccnc2)no1	-1
CC(=O)c1cc(C(C)=O)c(C)nc1C	9.9*	TTR inh HuH7=-7;TTR up confirm=13*
CC(/C=N/NC(=O)Cn1nccc1C)=C\c1ccc(C(C)C)cc1	-1
CC(=O)N/C(=C\c1ccccc1)C(=O)OCC(=O)NC(=O)c1ccccc1	15*	TTR inh HuH7=3;TTR up confirm=1
SMILES	TTR transcr act	others
CCC[C@H]1[C@@H](NC(=O)NCC)CC[C@@]23CCCN2C(=O)CCC[C@@H]13	1
Nc1ncnc2c1ncn2C1OC(CO)C(O)C1O (configuration not stated)	4
Cc1ccc(C(C)C)c(O)c1	4
Cc1nc2ccccc2n1-c1ccccc1	0
Cc1ccc(CNc2ncnc3[nH]ncc23)cc1	1
O=C(NCc1ccc(F)cc1)c1cc(S(=O)(=O)N2CCCCC2)c[nH]1	-2
COCCOC(=O)N(C)C[C@@H]1OCCCC[C@H](C)Oc2ccc(NC(=O)Nc3ccccc3)cc2C(=O)N([C@@H](C)CO)C[C@H]1C	2
Cc1cc(NC(=O)CSc2n[nH]c(-c3cccs3)n2)no1	4
CCNC(=O)C1(C)CCN(C(=O)c2ccc(-c3ccccc3)cc2)C1 (configuration not stated)	0
Cc1cc2oc(C(=O)N(Cc3ccc(N(C)C)cc3)CC3CCCO3)c(C)c2cc1C (configuration not stated)	51*	TTR inh HuH7=-10;TTR up confirm=0
COc1ccc2[nH]c3c(c2c1)CCN1C(=O)C(CC(=O)NCCCN(C)C)C[C@H](C(=O)N2CCCCC2)[C@@]31C (some centres not stated)	0
CCOC(=O)N/N=C1\CCS(=O)(=O)c2ccc(Cl)cc21	0
CCCCCn1nnnc1C1(C)CCCCC(=O)N1Cc1ccco1 (configuration not stated)	1
O=C(OCC(=O)N(C1CCCCC1)C1CCCCC1)c1ccc(Cl)nc1	2
CN(Cc1ccccc1)C(=O)c1ccc(NC(=O)Cc2cccc(NC(=O)C3CCCN(C(=O)C4CCCCC4)C3)c2)cc1 (configuration not stated)	8

Bioassay records (PubChem BioAssay)
